3T3 cytotox – NIH 3T3 cell cytotoxicity | NIH 3T3 viability, CellTiter-Glo ATP luminescence, 48-72 h | Potency, µM (doses to about 96.7 µM), for the others: at the highest dose activity change, negative = cytotoxicity, most hits filed as inhibitors | 94,000 compounds, 4.3% hits; note: nearly all actives have a fitted effect of over 55% in size
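Cytotoxicity is measured as loss of cellular ATP: NIH 3T3 cells (400/well) are exposed to compound for 48 or 72 hr at 37 °C, then CellTiter-Glo luminescence is imaged after 10 min at room temperature.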
Luciferase inh – Photinus pyralis luciferase inhibition; P08659; purified P. pyralis luciferase, luminescence, biochemical; Potency, µM (doses to about 115 µM), hits mostly inhibitors; 76,000 compounds, 2.5% hits; AID 1347043; note: nearly all actives have a fitted effect of over 65% in size
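FLuc 10nM, D-luciferin 10uM, ATP 10uM, Mg acetate 10mM, Tris acetate pH 7.5, Tween/BSA; cpd qHTS; enzyme added last; CCD luminescence.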
HEK cytotox – HEK 293 cell cytotoxicity; HEK 293 viability, ATP luminescence (CellTiter-Glo), 48-72 h; Potency, µM (doses to about 115 µM), for inactives: top-dose activity change, negative = cytotoxicity, actives largely listed as inhibitors; 94,000 compounds, 6.6% hits; AID 1345083; note: nearly all actives have a fitted effect of over 60% in size
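CellTiter-Glo luminescence (cellular ATP) was read after 48 or 72 hr of compound exposure at 37 degree Celsius. Cells were HEK 293 plated at 250 cells/well.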
NPR1 antag – blocks ANP-stimulated signaling of human Npr1 receptor; P16066; HEK293 hNpr1 GloSensor cGMP, ANP-stimulated luminescence; Potency, µM (top dose mostly 46.3 µM), without a hit: at the highest dose activity change, negative = inhibition, actives largely listed as inhibitors; 76,000 compounds, 1.6% hits; calls by dose curve; note: nearly all actives have a fitted effect of over 60% in size
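Compound pre-incubated 30 min at room temperature on GloSensor-loaded HEK293 cells stably carrying hNpr1 and the pGS-40F cGMP biosensor. Stimulation uses hNppA at 0.1 nM final; luminescence is taken at baseline and 20 min post-agonist.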
* marks the source's active call; other numbers are inactive results; i = inactive; ? = inconclusive; . = no result given; ! = not active in a repeat; [ ] = another dose, or the depositor's remark. Most compounds without a hit are left out; they make up all but 11% or so of the library. Unless noted, calls come from the whole dose curve; as a rule, active = well fitted curve in the direction sought with a large enough effect; inconclusive = small, poorly fitted or top-dose-only effect, or another doubt; inactive = no such curve, though single readings can be large; an effect the other way counts as inactive or inconclusive. % is set by controls: 0 for no effect and ±100 for the full control effect; potency is the fitted concentration of half-maximal effect.

SMILES	3T3 cytotox	Luciferase inh	HEK cytotox	NPR1 antag
Cn1cccc1CN1CCC(N2C(=O)C(OCC3CC3)C23CCCCC3)CC1 (stereo not given)	?	i	45µM*	-15%
O=C(NC1CCCC1)NC1CCN(Cc2cccc(-c3ccc(F)cc3F)c2)CC1	?	.	35µM*!	.
COCc1ccc2c(c1)c(OC(C)(C)C(=O)NCCCN1CCCC1=O)nn2CCC(C)C	32µM*	i	-1%	-2%
Cn1ccc(Nc2nccc3c(=O)cc(-c4cn[nH]c4)oc23)n1	79µM*	i	?	0%[70.6 µM]
Cc1nn(CCC#N)c(C)c1[C@@H]1C=C[C@@H](NCc2ccc(F)cc2)C1	2%[174 µM]	i	-15%[172 µM]	-3%[70.6 µM]
Cc1noc(C)c1-c1cnc(Nc2ccccc2)c2c1CCO2	?	i	?	2%[70.6 µM]
COc1ccc(-c2cc(-c3ccc(CO)cc3)cn3cncc23)cc1	?	i	79µM*	-17%[70.6 µM]
CN(C(=O)c1ccc2nc(-c3ccc(F)cc3)cn2c1)C1CCOCC1	-9%	32µM*	?	6%
CCN1c2cc(C(=O)Nc3ccc(Cl)c(Cl)c3)ccc2C(=O)N2CCCCCC21 (stereo not given)	45µM*	i	?	-2%
NC(=O)Cc1c[nH]c2ncc(-c3cccc(O)c3)cc12	?	?	4%[230 µM]	-2%[70.6 µM]
COc1ncc(-c2ccnc(-c3nnc(C)n3CCc3ccccc3)c2)cn1	100µM*	i	-5%[172 µM]	5%[70.6 µM]
O=C(NCCc1ccccc1)C1CCCN(Cc2cccc(-c3ccc(F)cc3F)c2)C1 (stereo not given)	?	.	40µM*	.
O=C(CCc1ccccc1)NCCC1CCN(C(=O)Nc2cccc(F)c2)CC1	-18%	i	-10%	-11%
CNC(=O)c1cc(C)nc2onc(C3CCN(C(=O)OC)C3)c12 (stereo not given)	-17%[138 µM]	.	4%[172 µM]	.
O=C(NC1CCCN(c2cc(-c3ccccc3)[nH]n2)C1)c1ccc(Br)cc1 (stereo not given)	32µM*	i	22µM*	-5%
CCN(CC)C(=O)CCc1c(C)nn(-c2ccc(F)cc2)c1Oc1ccccc1F	?	i	?	-25%
COc1ccc2cc1Nc1ccc(cc1)C[C@H](NCC1CC1)C(=O)N(C)[C@@H](C(=O)NCc1ccccc1)C2	-11%	i	?	-14%
Cc1cccc(CN2CCCN(S(=O)(=O)c3ccccc3)CCC(=O)NCC2)c1	?	i	?	-9%
O=C(Nc1ccc([C@@H](O)[C@H]2COCC(=O)N2Cc2ccccc2F)cc1)c1cccc(F)c1	?	i	?	-17%
CC(C)n1cc(CN2CCC(CO)(Cc3ccccc3Cl)CC2)cn1	1%	i	-19%	-1%
CC[C@H](O)[C@@H]1N(C(=O)c2csc(-c3cccs3)n2)C2CCC1(O)CC2	-17%	.	?	.
O=C(NC1CCN(c2cc(-c3cccs3)[nH]n2)C1)c1cc2ccccc2[nH]1 (stereo not given)	?	?	?	-13%
CN1CCC(Cc2ccc(C(=O)N3CCCC3)cc2)CC1	0%	i	-8%	-3%
N#Cc1cccc(CN2Cc3[nH]cnc3C[C@H]2c2nc(-c3ccccc3)no2)c1	?	63µM*	89µM*	-11%[70.6 µM]
COc1ccc(C2Cn3cnc(C(=O)N4CCC(C(=O)NCc5ccccc5)CC4)c3CO2)cc1 (stereo not given)	i	i	10%	-4%
SMILES	3T3 cytotox	Luciferase inh	HEK cytotox	NPR1 antag
COc1cccc(CN2CCNc3cc(-c4ccccc4)ncc3C2)c1	?	40µM*	?	-1%[70.6 µM]
COc1cccc(S(=O)(=O)N2CCCC(CN3CCOCC3)CC2)c1 (stereo not given)	-18%	i	?	-15%
COc1ccc(C2(C(=O)NC3CCCc4c3[nH]c3c(Cl)cccc43)CCOCC2)cc1 (stereo not given)	22µM*	i	45µM*	?
CN(C)c1cccc(Nc2cc3c(cn2)CN(Cc2ccccc2)CCN3)c1	45µM*	22µM*	28µM*	?
CN1c2cc(C(=O)Nc3ccc(F)c(F)c3)ccc2C(=O)N2CCCCC21 (stereo not given)	-29%	?	-16%	3%
O=C1CCCCC(C(=O)N2CCN(c3ccccn3)CC2)N1 (stereo not given)	-21%	.	2%	.
Cn1ccc2c(C(=O)NCCc3cnc[nH]3)nc(-c3cnn(Cc4ccccc4)c3)cc21	79µM*	i	?	-6%[70.6 µM]
O=C(c1ccc(Cl)nc1)N1CCC2(CC1)CC(c1cccc(C(F)(F)F)c1)=NO2	?	.	35µM*!	.
Cc1cc(C(=O)N2CCCC(C(=O)Nc3cccc(-c4cc5ccccc5[nH]4)c3)C2)nn1C (stereo not given)	?	?	32µM*	-6%
CC1(c2ccccc2)N(Cc2ccccc2C#N)C(=O)OC12CCN(C(=O)Cc1ccccn1)CC2 (stereo not given)	28µM*	i	2%	-4%
C[C@H]1[C@@H]2[C@@H](O)C([C@H](C)C(=O)N(C)Cc3ccccc3)CC[C@@]2(C)CC[C@@H]1NC(=O)Cc1ccccc1 (stereo not given in full)	-21%	i	?	-4%
CCOC(=O)c1ccc(NC(=O)N2Cc3[nH]cnc3C[C@H]2c2nc(-c3ccc(C)cc3)no2)cc1	?	32µM*	?	-16%
COc1ccc(CN2CCCC3(C2)C(=NC2CCCCC2)NC(=O)N3c2cc(F)cc(F)c2)cc1 (stereo not given)	?	.	45µM*	.
COc1ccc(CC(=O)N2CCCN(c3cc(-c4ccc(Br)cc4)[nH]n3)CC2)cc1OC	?	i	?	?
O=C1CCN(Cc2ccncc2)CCCC(c2nc(-c3cccnc3)no2)CCN1 (stereo not given)	-2%	i	i	2%
COc1c(C)cnc(Cn2c(-c3ccccc3)nc(C)c(CCO)c2=O)c1C	45µM*	i	?	1%
CNC(=O)CCn1ncc2cc(OCc3ccccc3-c3ccc(F)cc3C)ccc21	50µM*	i	?	-22%[70.6 µM]
C=CCOc1c(OC)ccc2c1CN(CC1CC1)C(=O)CCN2CC(O)COc1ccc(OC)cc1 (stereo not given)	?	.	40µM*	.
O=C(O)Cn1ccc2cc(OCc3cccc(-c4ccc(F)cc4F)c3)cnc21	-3%[138 µM]	20µM*	?	4%[70.6 µM]
COc1ccc(C(=O)N2CCC3(CC2)NC(=O)N(c2ccccc2Cl)N3)cc1F	?	i	?	-3%
COc1ccc(CN2CCC(N3Cc4cccn4C3=O)CC2)cc1	-14%	.	?	.
O=C(Cc1cccc(Cl)c1)NC1CCN(c2nc3ncccc3o2)C1 (stereo not given)	-25%[138 µM]	.	-19%[172 µM]	.
O=C(NCc1ccccc1)c1nc2c(o1)CCN(CC1CCCC1)CC2	?	i	?	-4%[70.6 µM]
CC(C)NC(=O)N1CC(C(=O)NCC2CC2)CC(c2ccccc2)C1 (stereo not given)	-13%	i	-30%	6%
CCN1C(=O)CCc2cc(NC(=O)c3cncc(Br)c3)ccc21	-22%	i	?	1%
COc1ccc(-c2cc3c(=O)n(CCNC(=O)c4cc(OC)cc(OC)c4)ccn3n2)cc1	-23%	i	-5%	-17%
COC1C(=O)N(c2cccc(F)c2)C12CCN(C(=O)c1cc3ccccc3[nH]1)CC2 (stereo not given)	?	?	32µM*	-3%
COc1ccc(C(=O)N2CCCN(c3ccc4nnc(C)n4n3)CC2)cc1	-2%	.	-2%	.
O=C(NCc1cccs1)C1CCN(Cc2ccccc2-c2cccnc2)CC1	-30%	.	?	.
